Measured values published in PubChem BioAssay AID651812 (National Center for Advancing Translational Sciences (NCATS), 2012).
The campaign covered roughly 2,100 compounds. About 650 (31%) were called active. Roughly 16% stayed inconclusive and do not appear here. Calls come from the whole dose curve; as a rule, active = well fitted inhibition curve with a large enough effect; inconclusive = small, poorly fitted or top-dose-only effect; inactive = flat fitted curve, though single readings scatter. The list shows a part of the results. Entries that show only a call come without a potency.

assay: qHTS for inhibitors of Vif-A3G interactions: Cherry picks; conditions: HeLa A3G-eYFP + Vif (tagged APOBEC3G with the HIV-1 protein that degrades it), 24 h; Potency: eYFP fluorescence increase; series mostly up to 36.9 µM; note: nearly all actives have a fitted effect of over 80% in size
Source text: The recent discovery and characterization of host restriction factors, which provide a potent defense to invading retroviruses, has provided new targets for antiviral drug development. APOBEC3G (A3G) and APOBEC3F (A3F) are potent cytidine deaminases that block HIV-1 replication; HIV-1 expresses the Vif protein, which counteracts A3G and A3F by binding to them and inducing their proteasomal degradation. The Vif-A3G and Vif-A3F interactions provide two potential targets for development of small molecules which can interfere with the ability of Vif to degrade A3G or A3F. […] To identify inhibitors that can interfere with Vif mediated degradation of A3G and A3F, we have developed Hela cell lines that stably express A3G or A3F tagged with eYFP at the C-terminal end (A3G-eYFP or A3F-eYFP, respectively) and Vif. In the absence of an inhibitor, Vif induces degradation of A3G-eYFP and A3F-eYFP, and the cells are not fluorescent. In the presence of an inhibitor, it is expected that Vif will be unable to degrade A3G-eYFP and/or A3F-eYFP, resulting in an increase in yellow fluorescence. In this assay, Vif A3G was screened against the cherry picks ordered from the MLSMR. NIH Chemical Genomics Center [NCGC] NIH Molecular Libraries Probe Centers Network [MLPCN] MLPCN Grant: MH093245 Assay Submitter (PI): Vinay Pathak, National Cancer Institute
A3G-Vif cells were harvested from T225 flask and resuspended in phenol free OPTI-MEM medium with 5% FBS. Then 5 uL of 140,000 cells/mL resuspended cells was dispensed into each well of low base Aurora COC 1,536-well plates (black walled, clear bottom) using a Multidrop Combi dispenser. After overnight culture at 37 deg C with 5% CO2, a total of 23 nL of compounds at 5 selected concentrations from the NPC or positive control (2 mM stock of MG132) in DMSO was transferred to each well of the assay plate using a pintool (Kalypsys, San Diego, CA), and the plates were further incubated at 37 deg C with 5% CO2 for 24 hours. After that, the plates were measured on Acumen Explorer (TTP Lab Tech). The fluorescence was detected by 488 nm/Ex and […].
Potency is the fitted concentration of half-maximal effect.

Compound | Potency
CCCn1c(CN2CCN(C(=O)OCC)CC2)nc2cc(NC(=O)C(C)C)ccc21 | inactive
N#CC1=C(N)Oc2cc(N)ccc2C1C1CC=CCC1 (centres undefined) | inactive
CC(=O)c1cccc(NC(=S)N2c3ccccc3CC2C)c1 (centres undefined) | inactive
COc1cc2c(cc1OC)CN(C(=O)c1ccc3nc[nH]c3c1)CC2 | inactive
CNc1cncc(-c2cc(C)c(O)c(C)c2)n1 | inactive
C=CCn1c(O)c(N=NC(=O)CNC(=O)c2ccco2)c2ccccc21 | inactive
O=c1oc2c3c4c(cc2c(C(F)(F)F)c1CCN1CCOCC1)CCCN4CCC3 | 7.31 µM (active)
COc1ccc(NC(=O)c2oc3ccc(S(=O)(=O)N4CCOCC4)cc3c2C)cc1 | inactive
Cc1cc(NC(=O)c2ccco2)cc(-c2nc3cc(Cl)ccc3o2)c1O | 18.4 µM (active)
CCC(=O)Nc1nonc1-c1nc2ccccc2n1Cc1ccccc1 | inactive
NNC(=O)c1cc2sccc2s1 | inactive
COc1ccc(Cl)cc1NC(=O)CN(C)CC(=O)Nc1ccccc1N1CCOCC1 | inactive
CCCCN(CCC(=O)O)c1ccc(/C=C/c2ccnc3ccccc23)cc1 | 18.4 µM (active)
CN(C)c1ccc(/C=C/c2ccnc3ccc(-c4ccccc4)cc23)cc1 | 18.4 µM (active)
CN(C)c1ccc(/C=C/C(=O)c2c(O)c3ccccc3oc2=O)cc1 | 1.46 µM (active)
CCS(=O)(=O)C1=NN2C(=N)/C(=C\c3ccc(SCc4ccco4)o3)C(=O)N=C2S1 | inactive
COc1ccc(Cn2c(=O)cc(N)n(-c3ccccc3C)c2=O)cc1 | inactive
COc1cccc(Cn2c(-c3nonc3NC(C)=O)nc3ccccc32)c1 | inactive
Fc1cccc(F)c1/C=N/NC(=S)Nc1cccnc1 | inactive
CC1(C(=O)NCc2ccco2)Cc2c(-c3ccc(C(N)=O)cc3)ccnc2O1 (centres undefined) | inactive
C=CCOc1ccc2nc(NC(=O)OC)[nH]c2c1 | inactive
CCc1ccc(NC(=O)c2sc3nc(C)c(C(=O)Nc4ccc(C)cc4C)c(-c4ccco4)c3c2N)cc1 | 23.1 µM (active)
Brc1ccc2c(c1)C(c1cccnc1)=NNC(c1cccs1)=N2 | inactive
COC(=O)C1=C(C)NC2=C(C(=O)CC(c3cccs3)C2)C1c1ccsc1 (centres undefined) | inactive
COc1ccc(-c2ccnc(-c3ccc(O)cc3)n2)cc1 | inactive
Nc1c(C(=O)c2ccccc2)sc2nsc(SCCN3CCCC3)c12 | 19.8 µM (active)
CCCCN(CCCC)c1ccc(/C=C/c2ccnc3ccccc23)cc1 | 16.4 µM (active)

Compound | Potency
Cc1ccccc1NCC(=O)N=Nc1c(O)[nH]c2ccc([N+](=O)[O-])cc12 | inactive
Cc1ccc(-c2ccc(/C=N/NC(N)=S)o2)cc1 | inactive
Cc1c(Cl)cccc1-c1ccc(/C=C(\C#N)c2nc3ccccc3[nH]2)o1 | 16.4 µM (active)
COc1ccc(NC(=O)C2(C)Cc3c(-c4cccc(C(N)=O)c4)ccnc3O2)cn1 (centres undefined) | inactive
COc1cc(/C=C/C(=O)c2ccc(O)cc2)ccc1OCC#N | inactive
c1ccc2c(CCc3c[nH]c4ccccc34)ccnc2c1 | 23.1 µM (active)
COc1cc(OC)c(OC)cc1/C=C1\Oc2cc(OCC(=O)N3Cc4ccccc4C[C@H]3C(=O)O)ccc2C1=O | 4.11 µM (active)
COc1ccc2nccc(/C=C/c3ccc(N(C)C)cc3)c2c1 | 18.4 µM (active)
CC(=O)Nc1ccc(S(=O)(=O)N2c3ccccc3C(C)=CC2(C)C)cc1 | inactive
Cc1ccc2nc(/C(C#N)=C/c3ccc(-c4ccccc4C(=O)O)o3)[nH]c2c1 | 3.26 µM (active)
COc1cc(C2c3cc4c(cc3OC(C)(N3CCCC3)C2C)OCO4)cc(OC)c1OC (centres undefined) | inactive
Cc1c(N/N=C(\C#N)C(=O)c2ccc(Cl)cc2)c(=O)n(-c2ccccc2)n1C | 20.6 µM (active)
CN(C)c1ccc(/C=C2\C(=N)N3N=C(CC(=O)N4CCCCC4)SC3=NC2=O)cc1 | 18.4 µM (active)
Cc1cc(C)c(S(=O)(=O)N2CCCCC2CCNC(=O)C(=O)NCc2ccco2)c(C)c1 (centres undefined) | inactive
O=C(NCc1ccc2c(c1)OCO2)c1cc([N+](=O)[O-])ccc1N1CCCCC1 | inactive
CCOC(=O)/C=c1\s/c(=C\c2ccccc2C)c(=O)n1CC(=O)NCc1ccc2c(c1)OCO2 | 15.8 µM (active)
COc1ccc(N2C(=O)NC3CC2(C)Oc2ccccc23)cc1OC (centres undefined) | inactive
COc1ccc(-n2c(O)c(/C=N/NS(=O)(=O)c3ccc(C)cc3)c3ccccc3c2=O)cc1OC | 18.4 µM (active)
Cn1ncc(N=Cc2c(O)ccc3ccccc23)c1C(=O)Nc1cccc(Cl)c1 | 11.6 µM (active)
Cc1cc(C)c[n+](-c2nc3ccccc3nc2[N-]S(=O)(=O)c2ccc(Br)s2)c1 | 18.4 µM (active)
CCc1cccc2c(C(O)c3c[nH]c4ccccc34)c[nH]c12 (centres undefined) | 20.6 µM (active)
CCOC(=O)N1CCN(C(=O)c2cc(-c3ccc(OCC)cc3)nc3ccccc23)CC1 | inactive
CCOc1ccc(NC(=O)N2CC=C(c3c[nH]c4ccccc34)CC2)cc1 | inactive
COCCNC(=O)C(=O)Nc1ccc2c(c1)N(S(=O)(=O)c1cccs1)CCC2 | inactive
Cc1cc([N+](=O)[O-])ccc1-c1ccc(/C=N/NC(=O)c2ccc(Br)o2)o1 | 16.4 µM (active)
Cc1ccc(NC(=O)CSc2ccccc2NC(=O)c2cccc(Cl)c2)cc1Cl | inactive
COc1ccc(OC)c2sc(NC(=O)CCS(=O)(=O)c3ccccc3)nc12 | inactive
